TIM10 inh: TIM10 yeast growth inhibition; S. cerevisiae TIM10 strain growth, BacTiter-Glo luminescence, 24 h; inhibition, % at 10 µM; 330,000 compounds, 1.4% hits; AID 463195;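 active = inhibition of 40% or more at the single tested concentration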;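 also: wild-type TIM10 isogenic control strain grown at permissive 25 °C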
tim23-1 inh: tim23-1 yeast growth inhibition. inhibition, % at 20 µM. 330,000 compounds, 1.3% hits. S. cerevisiae tim23-1 growth, BacTiter-Glo luminescence, 24 h. AID 463212;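 active = growth inhibition of the mutant yeast at or above 50%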;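 also: temperature-sensitive mutant grown at 25 °C; plate controls were DMSO-treated mutant yeast for no effect and medium wells lacking yeast for full effect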
NALP1 inh: inhibitors of NALP1 inflammasome in yeast. S. cerevisiae NALP1/ASC/caspase-1 growth, X-gal OD620, 72 h. inhibition, % at 10 µM. 280,000 compounds, 0.61% hits; in the data active = inhibition mostly above about 24%, no sharp cut-off; inactive = mostly below about 32%
tim10-1 inh: tim10-1 yeast growth inhibition | S. cerevisiae tim10-1 ts strain growth, BacTiter-Glo, 24 h | inhibition, % at 20 µM | 330,000 compounds, 2.2% hits | AID 463190;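 active = inhibition of at least 40%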;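 also: mutant grown at 25 °C; 0% = DMSO wells with yeast and 100% = wells holding no yeast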
NALP3 yeast inh: inhibitors of NALP3 inflammasome in yeast; AID 2825; inhibition, % at 10 µM; 330,000 compounds, 0.39% hits; Yeast reconstituted NLRP3/ASC/caspase-1, beta-gal luminescence, 24 h;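 active = inhibition of 50% or more; inactive = inhibition below 50%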;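 also: plate controls were induced DMSO wells for no effect and uninduced yeast grown without galactose for full effect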
Numbers without * were called inactive; . = not tested or not shown. Sampled rows, rich in hits. Any-hit rate of the full collection: about 4%.

SMILES	TIM10 inh	tim23-1 inh	NALP1 inh	tim10-1 inh	NALP3 yeast inh
Cc1cc(=O)oc2cc(OCC(=O)N3CCN(C(=O)C4COc5ccccc5O4)CC3)c(Cl)cc12 (centres undefined)	5	14	11	27	-10
CCOc1ccc2c(=O)c(Oc3ccccc3OCC)coc2c1	23	48	44*	23	23
O=C(NCCc1ccccc1)c1cccs1	-7	0	-10	-18	13
CC(=O)c1cc(F)c(N2CCOCC2)cc1C	-8	-8	44*	-14	27
Cc1c(CCOC(=O)CC23CC4CC(CC(C4)C2)C3)sc[n+]1CC(=O)c1ccccc1	3	16	35*	5	-4
Cc1ccc(-c2cc(C(=O)OCC(=O)NC3CC3)c3ccccc3n2)cc1	34	46	.	29	35
O=C(OCc1cccc(F)c1)c1ccc2c(=O)n3c(nc2c1)CCC3	13	10	35*	8	0
COc1cc([N+](=O)[O-])ccc1NC(=O)N1CCCCCC1	2	8	12	-6	31
COc1ccccc1NC1=C(N2CCCCC2)C(=O)c2ccccc2C1=O	16	16	80*	34	41
COc1ccc(CN2CCN(CC(O)Cn3c4ccccc4c4ccccc43)CC2)cc1 (centres undefined)	-21	-60	62*	-18	38
NS(=O)(=O)c1ccc(CCNC(=O)c2cc(-c3ccccn3)nc3ccc(Br)cc23)cc1	-17	-52	41*	-39	20
O=C(OCc1nnc(-c2ccccc2)o1)c1cc(=O)c2ccccc2o1	-4	-11	0	-8	22
N=C1C(c2nc3ccccc3c(=O)[nH]2)=C(O)CN1c1ccccc1	.	.	38*	.	.
O=C(CCNC(=O)c1ccccc1Cl)NCCC1=CCCCC1	0	12	.	1	14
Cn1c(SCC(=O)OCc2ccccc2)nnc1-c1ccco1	0	20	44*	17	6
O=c1c2ccccc2sc2nc(C3CCCCC3)n(Cc3ccco3)c(=O)c12	.	.	4	.	.
CN(CC(=O)NCc1cccnc1)S(=O)(=O)c1ccc2c(c1)c(=O)n(C)c(=O)n2C	0	-10	44*	3	11
O=C(c1ccco1)N1CCN(C(=O)c2cccc3c2C(=O)N(Cc2cccnc2)C3)CC1	3	10	36*	9	9
Cc1noc(NS(=O)(=O)c2ccc(NC(=O)c3ccccc3NS(=O)(=O)c3ccc(F)cc3)cc2)c1C	-3	6	.	5	0
CNC(=O)Nc1ccc2snnc2c1	1	-8	34*	0	20
COC(=O)C(CC(=O)c1ccc(Br)cc1)n1nc(C)cc1C (centres undefined)	-6	14	7	-5	-7
C/C(=N\NC(=O)c1ccc(-n2cnnn2)cc1)c1ccc(C)cc1	5	-6	.	-9	10
CCCCCNC(=O)c1ccc2c(=O)n(CCCN3CCCC3=O)c(=S)[nH]c2c1	12	17	8	2	11
CCOC(=O)Cc1csc(NC(=O)c2cccc(OC)c2)n1	11	8	17	-18	44
CCOc1ccccc1OCCCC(=O)Nc1ccc(Cl)c(S(=O)(=O)N2CCOCC2)c1	8	16	.	20	3
C=CC[C@H](CC(=O)OC(C)(C)C)C(=O)OC[C@@H]1CCCN1C(=O)[C@@H](CC=C)CC(=O)NCCO	2	5	.	0	15
COc1ccc(S(=O)(=O)NCCSCc2ccco2)cc1	0	9	34*	15	5
COc1cccc(C(=O)OCC(=O)c2ccc(Br)s2)c1OC	-5	15	.	-14	28
CC(/C=N/NC(=O)c1ccc(Br)cc1)=C\c1ccccc1	0	24	36*	11	8

Assay outcomes as filed in PubChem.
